# Measurements taken from PubChem BioAssay AID540259 (Broad Institute, 2011).
# Results with a measured potency or affinity are listed apart. A number with no mark means an inactive call.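 The calls were made as follows: active = cell killing, meaning signal decrease, with fitted half-maximal dose at or below ten times the top valid tested dose; inconclusive = poor fit, or flat curve with 30 to 70% signal loss; inactive = the rest.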
# Assay: ATP-based viability loss in HeLa cells – cell-based, CellTiter-Glo luminescence, cherry-pick samples, cytotoxicity control for MITF activator project, dose response (AID 540259);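 also: 0% = DMSO neutral control and -100% = mitoxantrone positive control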
# Conditions: 24 h; series mostly up to 35 µM; activity change, negative = cytotoxicity: at the top concentration
row,SMILES,"activity change, negative = cytotoxicity"
1,c1csc(CSc2nc3ccccc3s2)c1,-1.49%
2,COc1ccccc1/C=C/C=N/n1c(-c2ccccn2)n[nH]c1=S,2.88%
3,C=CCn1cnc2c(nnn2-c2ccc(C)c(C)c2)c1=O,-8.47%
4,Cc1cc(C)c(NN=c2c(=O)c3ccccc3c2=O)c(C)c1,4.61%
5,Cc1ccc(NC(=O)CCCc2ccccc2)nc1,0.518%
6,NC(=O)c1cnn(-c2cc(Oc3ccccc3)ncn2)c1N,5.25%
7,CCN1CCN(c2cc3c(nn2)Oc2ccccc2N3C)CC1,10.1%
8,CSc1cccc(NC(=O)c2cnn3ccccc23)c1,-3.79%
9,CCN1CCN(c2ccc(NC(=O)c3cccc(F)c3)cc2Cl)CC1,4.94%
10,O=C(Cc1ccccc1)Nc1ccc2c(c1)OC1(CCCC1)O2,10.1%
11,Cc1ccc2cc(NC(=O)c3ccccc3C)ccc2n1,0.529% [at 11 µM]
12,CSc1ccccc1OCc1cc(C(=O)N[C@H]2CCCCNC2=O)no1,11.5%
13,COC(=O)Cc1ccc(OCc2ccc(Cl)nc2)cc1,2.94%
14,CC1CCc2nc(NC(=O)Cc3cccs3)sc2C1 (stereo unspecified),4.91%
15,CC(C)(C)C(=O)N1CCN(c2nc3ccccc3s2)CC1,-0.769%
16,Cc1ccc(-c2nn(-c3ccccc3)cc2/C=N/O)cc1,27.1% [at 11 µM]
